From PubChem BioAssay
For some assays here: Entries with a potency or affinity are not part of this list. Calls of active or inactive are those of the source. Unless noted, how the calls were made is not given here.

How the values were obtained:
[1] = antimalarial activity against Dd2 strain (AID 2302;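 active means growth inhibition above 50% at the single 2 µM test dose, taken to imply half-maximal potency below 2 µM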;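 further: 0% = DMSO untreated growth and 100% = chloroquine plus artemisinin killed control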); conditions: P. falciparum Dd2 in RBCs, LDH growth readout, 72 h; at 2 µM; active compounds read high
[2] = human hepatoma cell viability loss – ATP luminescence, cytotoxicity control for P. falciparum antimalarial project, primary screen (AID 2303;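 active means inhibition above 50%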;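 further: 0% = DMSO wells and 100% = digitonin-killed cells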); conditions: HepG2 viability, 24-48 h, at 10 µM, active compounds read high
[3] = biological target: L-lactate dehydrogenase (Plasmodium falciparum (isolate CDC / Honduras)) (UniProt Q27743); assay: PfLDH activity inhibition – cell lysate, 3D7 strain, counter-screen for P. falciparum growth inhibition project (AID 2304);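 further: 0% = vehicle and 100% = reference inhibitor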; conditions: P. falciparum 3D7 crude extract, LDH APAD/NBT absorbance; at 2 µM; active compounds read high
[4] = inhibition of 3D7 malaria parasite growth – strain 3D7 (AID 2306);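 further: 0% = DMSO wells and 100% = chloroquine plus artemisinin control wells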; conditions: P. falciparum 3D7 erythrocytic growth, LDH absorbance, 72 h; at 2 µM; active compounds read high
[5] = biological target: Calcium-dependent protein kinase 1 (Plasmodium falciparum (isolate 3D7)) (UniProt P62344); assay: PfCDPK1 kinase inhibitors, biochemical, TCAMS library (AID 1159585; cut-off not given, nearly all actives have IC50 up to about 0.98 µM;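 further: inhibitors leave more ATP so luminescence rises with inhibition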); conditions: recombinant PfCDPK1, Kinase-Glo ATP depletion luminescence
[6] = biological target: Plasmodium falciparum protein kinase 6 (PK6, PF3D7_1337100) (UniProt Q8IDW1); assay: PfPK6 kinase inhibitors, biochemical, TCAMS library (AID 1159586); conditions: recombinant PfPK6, Kinase-Glo ATP depletion luminescence
[7] = biological target: Protein kinase 7 (PK7), Plasmodium falciparum 3D7 (PF3D7_0213400) (UniProt Q7YTF7); assay: inhibition of Plasmodium PK7 catalytic activity – biochemical, TCAMS antimalarial set, Kinase-Glo luminescence (AID 1159587); conditions: recombinant PfPK7, Kinase-Glo ATP depletion luminescence
[8] = biological target: Calcium-dependent protein kinase 4 (Plasmodium falciparum (isolate 3D7)) (UniProt Q8IBS5); assay: PfCDPK4 kinase inhibitors, biochemical, TCAMS library (AID 1159588; cut-off not given, nearly all actives have IC50 up to about 0.91 µM); conditions: recombinant PfCDPK4, Kinase-Glo ATP depletion luminescence
Sequence of Calcium-dependent protein kinase 4 (Plasmodium falciparum (isolate 3D7)) (Q8IBS5 whole entry, looked up): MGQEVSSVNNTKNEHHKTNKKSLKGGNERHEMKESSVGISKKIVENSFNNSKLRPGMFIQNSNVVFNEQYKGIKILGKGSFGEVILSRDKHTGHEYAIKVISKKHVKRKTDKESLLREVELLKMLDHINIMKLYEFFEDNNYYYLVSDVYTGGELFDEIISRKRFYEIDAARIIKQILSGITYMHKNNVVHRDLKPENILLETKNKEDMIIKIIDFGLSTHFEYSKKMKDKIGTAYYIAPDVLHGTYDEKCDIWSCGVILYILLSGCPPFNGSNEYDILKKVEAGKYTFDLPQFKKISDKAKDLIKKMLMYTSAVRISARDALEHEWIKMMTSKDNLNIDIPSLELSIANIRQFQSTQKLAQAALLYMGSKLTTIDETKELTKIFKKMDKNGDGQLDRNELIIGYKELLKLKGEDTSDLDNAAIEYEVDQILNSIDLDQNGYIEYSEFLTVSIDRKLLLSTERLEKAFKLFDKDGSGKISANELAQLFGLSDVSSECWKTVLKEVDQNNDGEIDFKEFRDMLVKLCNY

Sequence of Protein kinase 7 (PK7), Plasmodium falciparum 3D7 (PF3D7_0213400) (Q7YTF7 1-343): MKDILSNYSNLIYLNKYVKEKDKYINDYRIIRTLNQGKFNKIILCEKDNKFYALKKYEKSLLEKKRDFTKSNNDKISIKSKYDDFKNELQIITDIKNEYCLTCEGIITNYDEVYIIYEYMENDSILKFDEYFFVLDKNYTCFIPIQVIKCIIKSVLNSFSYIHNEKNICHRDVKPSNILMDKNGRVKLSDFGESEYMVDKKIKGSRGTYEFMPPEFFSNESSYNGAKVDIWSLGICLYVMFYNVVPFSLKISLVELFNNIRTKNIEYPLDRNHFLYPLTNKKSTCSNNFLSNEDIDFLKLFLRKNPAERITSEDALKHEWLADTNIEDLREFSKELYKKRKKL
Sequence of Calcium-dependent protein kinase 1 (Plasmodium falciparum (isolate 3D7)) (P62344 whole entry, looked up): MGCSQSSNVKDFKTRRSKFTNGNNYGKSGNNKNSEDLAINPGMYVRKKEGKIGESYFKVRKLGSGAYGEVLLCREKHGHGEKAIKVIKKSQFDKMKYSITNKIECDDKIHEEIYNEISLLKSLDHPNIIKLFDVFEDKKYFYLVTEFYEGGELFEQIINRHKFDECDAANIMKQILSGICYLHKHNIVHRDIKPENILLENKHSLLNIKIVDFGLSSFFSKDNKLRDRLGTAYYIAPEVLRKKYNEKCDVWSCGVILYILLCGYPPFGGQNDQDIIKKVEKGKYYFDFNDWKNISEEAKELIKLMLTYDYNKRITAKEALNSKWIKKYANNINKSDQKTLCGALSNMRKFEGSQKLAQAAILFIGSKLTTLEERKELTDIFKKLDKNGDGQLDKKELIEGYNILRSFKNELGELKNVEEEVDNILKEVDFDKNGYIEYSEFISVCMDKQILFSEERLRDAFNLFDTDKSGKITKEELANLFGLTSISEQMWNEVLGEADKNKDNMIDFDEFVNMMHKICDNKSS
Sequence of Plasmodium falciparum protein kinase 6 (PK6, PF3D7_1337100) (Q8IDW1 1-305): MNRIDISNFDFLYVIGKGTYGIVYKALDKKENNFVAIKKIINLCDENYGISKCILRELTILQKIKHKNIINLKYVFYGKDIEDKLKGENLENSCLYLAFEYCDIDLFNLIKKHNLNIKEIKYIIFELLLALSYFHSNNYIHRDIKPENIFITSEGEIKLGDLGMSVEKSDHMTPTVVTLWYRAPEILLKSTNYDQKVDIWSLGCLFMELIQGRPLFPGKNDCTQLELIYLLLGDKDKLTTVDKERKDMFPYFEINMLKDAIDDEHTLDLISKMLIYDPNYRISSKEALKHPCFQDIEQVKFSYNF
Sequence of L-lactate dehydrogenase (Plasmodium falciparum (isolate CDC / Honduras)) (Q27743 whole entry, looked up): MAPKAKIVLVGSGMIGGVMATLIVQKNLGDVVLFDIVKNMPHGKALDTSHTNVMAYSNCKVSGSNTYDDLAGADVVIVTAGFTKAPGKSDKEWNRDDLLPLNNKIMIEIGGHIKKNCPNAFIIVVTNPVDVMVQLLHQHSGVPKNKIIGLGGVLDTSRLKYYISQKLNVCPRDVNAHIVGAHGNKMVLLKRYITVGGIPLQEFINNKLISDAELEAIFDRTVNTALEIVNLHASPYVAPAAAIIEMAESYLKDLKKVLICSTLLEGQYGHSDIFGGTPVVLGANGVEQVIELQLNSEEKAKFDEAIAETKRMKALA

C=CCc1ccc(C2CCN(CCCCNC(=O)c3ccc(NC(=O)c4ccc(Cl)cc4)cc3)CC2)cc1
active: growth inhibition [1] 97% | growth inhibition [4] 101%
inactive: inhibition [2] 27% | inhibition [3] -5% | outcome [5] | outcome [6] | outcome [7] | outcome [8]

OCCN1CCN(Cc2ccc(-c3ccc(-c4nc5ccc(C(F)(F)F)cc5[nH]4)s3)cc2)CC1
inactive: inhibition [3] -7% | outcome [5] | outcome [6] | outcome [7] | outcome [8]
active: growth inhibition [1] 99% | inhibition [2] 65% | growth inhibition [4] 101%

COc1ccccc1CCNc1nc(C)cc(NCCC(=O)NCCOc2ccccc2)n1
inactive: growth inhibition [1] 14% | inhibition [2] 11% | inhibition [3] -3% | outcome [5] | outcome [6] | outcome [7] | outcome [8]
active: growth inhibition [4] 85%

CNC(=O)C1Cc2c([nH]c3ccc(Br)cc23)C2(CCN(CCc3ccccc3)CC2)N1 (stereo unspecified)
active: growth inhibition [1] 60% | growth inhibition [4] 101%
inactive: inhibition [2] 15% | inhibition [3] -2% | outcome [5] | outcome [6] | outcome [7] | outcome [8]

CCN(C1CCCCC1)S(=O)(=O)c1ccc(OC)c(N2CCN(C(=O)C(Cl)(Cl)Cl)CC2)c1
active: growth inhibition [1] 85% | growth inhibition [4] 100%
inactive: inhibition [2] 0% | inhibition [3] 3% | outcome [5] | outcome [6] | outcome [7] | outcome [8]

C(=Cc1nc2ccccc2s1)c1ccc2c(c1)OCCO2
inactive: inhibition [2] 13% | inhibition [3] 1% | outcome [5] | outcome [6] | outcome [7] | outcome [8]
active: growth inhibition [1] 96% | growth inhibition [4] 98%

N#Cc1ccc(-c2ccc(OCC(O)CN3CCCN(C(=O)C(c4ccc5c(c4)OCO5)N4CCN(C/C=C/c5ccccc5)CC4)CC3)cc2)cc1 (stereo unspecified)
inactive: inhibition [2] 25% | inhibition [3] 3% | outcome [5] | outcome [6] | outcome [7] | outcome [8]
active: growth inhibition [1] 77% | growth inhibition [4] 99%

CCCCCCCCCCNCC(O)c1ccc(O)c(C(=O)OC)c1 (stereo unspecified)
inactive: inhibition [2] 3% | inhibition [3] -7% | outcome [5] | outcome [6] | outcome [7] | outcome [8]
active: growth inhibition [1] 97% | growth inhibition [4] 97%

Cc1nc2nc(N)nc(N)c2c(C)c1Cc1ccccc1Br
active: inhibition [2] 65% | growth inhibition [4] 92%
inactive: growth inhibition [1] 2% | inhibition [3] 1% | outcome [5] | outcome [6] | outcome [7] | outcome [8]

CCCCCCCN1CC[C@@H](CCCc2ccnc3ccc(OCCN4CCNCC4)cc23)[C@@H](CC)C1
inactive: inhibition [3] -2% | outcome [5] | outcome [6] | outcome [7] | outcome [8]
active: growth inhibition [1] 98% | inhibition [2] 82% | growth inhibition [4] 101%

CC1CN(Cc2ccccc2)CCN1c1ccc(NC(=O)c2cccs2)cc1 (stereo unspecified)
inactive: inhibition [2] 0% | inhibition [3] -2% | outcome [5] | outcome [6] | outcome [7] | outcome [8]
active: growth inhibition [1] 96% | growth inhibition [4] 96%

COc1cccc(CNc2ncc(-c3ccsc3)c(-c3nccs3)n2)c1
inactive: inhibition [2] 9% | inhibition [3] 3% | outcome [5] | outcome [6] | outcome [7] | outcome [8]
active: growth inhibition [1] 82% | growth inhibition [4] 89%

O=C(Nc1ccc2c(c1)CCC2)c1nc(N2CCN(c3ccncc3)CC2)ccc1Cl
active: growth inhibition [1] 97% | inhibition [2] 55% | growth inhibition [4] 101%
inactive: inhibition [3] -1% | outcome [5] | outcome [6] | outcome [7] | outcome [8]

c1ccn2c(Sc3ncnc4sccc34)ncc2c1
inactive: inhibition [2] -14% | inhibition [3] 2% | outcome [5] | outcome [6] | outcome [7] | outcome [8]
active: growth inhibition [1] 100% | growth inhibition [4] 100%

Cn1ncc2c3c(CCN4CCC(NCc5cc6c(cn5)OCC6)CC4)c(Cl)cnc3ccc21
active: growth inhibition [4] 94%
inactive: growth inhibition [1] 0% | inhibition [2] 4% | inhibition [3] 2% | outcome [5] | outcome [6] | outcome [7] | outcome [8]

COc1cc2nccc(Nc3cc(C)cc(O)c3)c2cc1OC
active: growth inhibition [4] 97%
inactive: growth inhibition [1] -2% | inhibition [2] -6% | inhibition [3] 0% | outcome [5] | outcome [6] | outcome [7] | outcome [8]

Cc1cccc2[nH]c(-c3cccc(-c4cccc(CN5CCC(CO)CC5)c4)c3)nc12
active: growth inhibition [1] 90% | growth inhibition [4] 101%
inactive: inhibition [2] 4% | inhibition [3] -6% | outcome [5] | outcome [6] | outcome [7] | outcome [8]

CCc1ccc(CN2CCC(CNC(=O)c3cc(-c4cccc(C(F)(F)F)c4)cs3)C2)cc1 (stereo unspecified)
inactive: growth inhibition [1] 48% | inhibition [2] 45% | inhibition [3] 2% | outcome [5] | outcome [6] | outcome [7] | outcome [8]
active: growth inhibition [4] 97%

COc1cc2c(cc1OC)CN(CCCCc1ccc(NC(=O)c3cc(Cl)cc(Cl)c3)cc1)CC2
active: growth inhibition [4] 95%
inactive: growth inhibition [1] 4% | inhibition [2] 21% | inhibition [3] -3% | outcome [5] | outcome [6] | outcome [7] | outcome [8]

CCCCN1CCN(Cc2cccc(NC(=O)c3ccc(Cl)c(Cl)c3)c2)CC1
inactive: growth inhibition [1] 24% | inhibition [2] 21% | inhibition [3] 1% | outcome [5] | outcome [6] | outcome [7] | outcome [8]
active: growth inhibition [4] 88%

O=C1COC2(CN1C1CCN(Cc3ccc(O)cc3Cl)C1)c1ccccc1-c1ccccc12 (stereo unspecified)
inactive: inhibition [2] 10% | inhibition [3] -1% | outcome [5] | outcome [6] | outcome [7] | outcome [8]
active: growth inhibition [1] 70% | growth inhibition [4] 82%

Cc1cc(NC(=O)c2ccc(S(=O)(=O)N(Cc3ccccc3)C(C)C)cc2)no1
active: growth inhibition [1] 67% | growth inhibition [4] 87%
inactive: inhibition [2] -6% | inhibition [3] -1% | outcome [5] | outcome [6] | outcome [7] | outcome [8]

CC(C)COc1cc(C(=O)Nc2cnc3ccccc3c2)ccc1[N+](=O)[O-]
active: growth inhibition [1] 56% | growth inhibition [4] 97%
inactive: inhibition [2] 19% | inhibition [3] -1% | outcome [5] | outcome [6] | outcome [7] | outcome [8]

Cc1[nH]nc2ccc(-c3ccc4nccc(N5CCC(N)CC5)c4c3)cc12
active: growth inhibition [1] 100% | inhibition [2] 67% | growth inhibition [4] 101%
inactive: inhibition [3] -3% | outcome [5] | outcome [6] | outcome [7] | outcome [8]

COc1cccc(C(=O)OC2=C3CCC(=O)C3(C)CCC2=O)c1 (stereo unspecified)
inactive: growth inhibition [1] 9% | inhibition [2] 37% | inhibition [3] 2% | outcome [5] | outcome [6] | outcome [7] | outcome [8]
active: growth inhibition [4] 93%

C[C@@H]1CN(c2cnn(Cc3ccc(NC(=O)Nc4ccc(F)cc4[N+](=O)[O-])cc3)c(=O)c2Cl)C[C@H](C)N1
inactive: growth inhibition [1] 10% | inhibition [2] 4% | inhibition [3] -2% | outcome [5] | outcome [6] | outcome [7] | outcome [8]
active: growth inhibition [4] 89%

FC(F)(F)COc1ccc2ccccc2c1CCNCCCCNCCc1c(OCC(F)(F)F)ccc2ccccc12
inactive: inhibition [3] 0% | outcome [5] | outcome [6] | outcome [7] | outcome [8]
active: growth inhibition [1] 53% | inhibition [2] 99% | growth inhibition [4] 100%

COc1ccc(Cc2cccc(C(C(=O)NCc3cc(Cl)cc(Cl)c3)N3CCN(C)CC3)c2)cc1 (stereo unspecified)
active: growth inhibition [4] 101%
inactive: growth inhibition [1] 24% | inhibition [2] 8% | inhibition [3] -9% | outcome [5] | outcome [6] | outcome [7] | outcome [8]

CCc1cn(CCCOC)c2ccc(C(=O)N[C@@H](Cc3ccccc3)[C@H](O)CNCc3cccc(C(F)(F)F)c3)cc12
active: growth inhibition [1] 78% | growth inhibition [4] 93%
inactive: inhibition [2] 8% | inhibition [3] -4% | outcome [5] | outcome [6] | outcome [7] | outcome [8]

COc1ccccc1CCNc1nc(C)cc(N[C@@H](Cc2ccccc2)C(=O)NCCOc2ccccc2)n1
active: growth inhibition [1] 76% | growth inhibition [4] 101%
inactive: inhibition [2] 20% | inhibition [3] 4% | outcome [5] | outcome [6] | outcome [7] | outcome [8]

COc1ccc2nccc([C@@H](O)CN3CCC(NCc4ccc5c(c4)sc(=O)n5C)CC3)c2c1
inactive: inhibition [2] 10% | inhibition [3] -6% | outcome [5] | outcome [6] | outcome [7] | outcome [8]
active: growth inhibition [1] 72% | growth inhibition [4] 100%

CN(C)CC(=O)N(Cc1ccc(Cl)c(Cl)c1)Cc1csc(-c2ccc(CNCc3ccccc3)cc2)n1
inactive: growth inhibition [1] 32% | inhibition [2] 30% | inhibition [3] 4% | outcome [5] | outcome [6] | outcome [7] | outcome [8]
active: growth inhibition [4] 96%

CC(O)c1cccc(-c2ccc(Nc3ccnc4cc(-c5nccs5)ccc34)cc2)c1 (stereo unspecified)
inactive: inhibition [2] 31% | inhibition [3] -1% | outcome [5] | outcome [6] | outcome [7] | outcome [8]
active: growth inhibition [1] 69% | growth inhibition [4] 91%

O=C(Nc1cccc(CN2CCCN(Cc3cccnc3)CC2)c1)c1ccc(Cl)c(Cl)c1
inactive: growth inhibition [1] 19% | inhibition [2] 16% | inhibition [3] -2% | outcome [5] | outcome [6] | outcome [7] | outcome [8]
active: growth inhibition [4] 84%

Cc1ccccc1C1CCN(C2CCC(NC(=O)c3cncc(-c4ccccc4)c3)CC2)CC1 (stereo unspecified)
inactive: inhibition [2] 27% | inhibition [3] -1% | outcome [5] | outcome [6] | outcome [7] | outcome [8]
active: growth inhibition [1] 92% | growth inhibition [4] 101%

Cc1cc(N2CCCC2=O)ccc1-c1ccc(C(=O)N2CCC(Oc3cccc(Cl)c3)CC2)cc1
inactive: inhibition [2] 34% | inhibition [3] -3% | outcome [5] | outcome [6] | outcome [7] | outcome [8]
active: growth inhibition [1] 98% | growth inhibition [4] 99%

CCOC(=O)N[C@@H]1CN[C@@H](C#Cc2cc3c(Nc4ccc(OCc5cccc(F)c5)c(Cl)c4)ncnc3s2)C1
active: growth inhibition [4] 86%
inactive: growth inhibition [1] 13% | inhibition [2] 8% | inhibition [3] -3% | outcome [5] | outcome [6] | outcome [7] | outcome [8]
